Reference: PubChem BioAssay (NCI)
The panel holds about 79,000 compounds, 15% with a hit somewhere; the sample as a whole holds those more often. Values without a mark were called inactive. Calls of active or inactive are those of the source. Cut-off read from the data, not from the text of the source: active = growth inhibition above about 70%; inactive = the rest.

Tests used:
[1] = NCI Yeast Anticancer Drug Screen. Data for the rad52 strain (AID 147);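 note: 0% = growth of vehicle-treated control cultures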; details: S. cerevisiae rad52 mutant growth inhibition, stronger effect = higher value
Procedure, shortened: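 Measured: yeast growth inhibition. System: strain with a defined DNA damage repair alteration. Reference: vehicle-treated control cultures.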

[2] = NCI Yeast Anticancer Drug Screen. Data for the wt1 strain (AID 149);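 note: 0% = growth of vehicle-treated wt1 cultures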; details: S. cerevisiae wt1 strain (SPY 50644) growth inhibition, stronger effect = higher value
Procedure, shortened: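 Readout: yeast growth inhibition, normalised to vehicle controls, in the wt1 strain exposed to test compounds.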

[3] = NCI Yeast Anticancer Drug Screen. Data for the rad50 strain (AID 155);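 note: 0% = growth of vehicle-only cultures of the same strain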; details: S. cerevisiae rad50 strain growth inhibition, stronger effect = higher value
Procedure, shortened: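 Compounds were tested on a yeast strain with an engineered DNA damage repair alteration; the reported value is growth inhibition normalised to vehicle treatment.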

[4] = NCI Yeast Anticancer Drug Screen. Data for the mec2-1 strain (AID 157); details: S. cerevisiae mec2-1 strain, stronger effect = higher value
Procedure, shortened: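 Test agents were screened against the mec2-1 yeast strain, with defined DNA repair or cell cycle alteration. Growth was scored as inhibition against vehicle-only controls.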

[5] = NCI Yeast Anticancer Drug Screen. Data for the rad14 strain (AID 159);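 note: 0% = growth of vehicle-treated control cultures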; details: S. cerevisiae rad14 strain growth inhibition, stronger effect = higher value
Procedure, shortened: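 Compound-treated yeast with a defined DNA-repair lesion; growth inhibition normalised to vehicle-treated cultures.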

[6] = NCI Yeast Anticancer Drug Screen. Data for the sgs1 mgt1 strain (AID 161);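 note: 0% = growth of cultures given vehicle only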; details: S. cerevisiae sgs1 mgt1 strain, stronger effect = higher value
Procedure, shortened: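 Test agents were incubated with a DNA-repair-mutant yeast strain. Growth was then read and compared against vehicle-treated controls.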

[7] = NCI Yeast Anticancer Drug Screen. Data for the CLN2oe strain (AID 163);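 note: 0% = growth of vehicle-only control cultures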; details: S. cerevisiae CLN2oe strain, stronger effect = higher value
Procedure, shortened: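 Here, growth inhibition in a cell-cycle-altered yeast strain after compound exposure was quantified against vehicle control growth.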

[8] = NCI Yeast Anticancer Drug Screen. Data for the cln2 rad14 strain (AID 165);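 note: 0% = growth equal to vehicle treated cultures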; details: S. cerevisiae cln2 rad14 strain, stronger effect = higher value
Procedure, shortened: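 Growth of compound-exposed yeast (cln2 rad14 genotype) measured and expressed as inhibition relative to vehicle.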

[9] = NCI Yeast Anticancer Drug Screen. Data for the bub3 strain (AID 167); details: S. cerevisiae bub3 mutant strain, stronger effect = higher value
Procedure, shortened: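 Growth of a checkpoint-deficient yeast mutant is measured after compound exposure. Values represent inhibition relative to vehicle.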

[10] = NCI Yeast Anticancer Drug Screen. Data for the wt2 strain (AID 169);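 note: 0% = growth of vehicle-treated yeast cultures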; details: S. cerevisiae wt2 strain growth inhibition, stronger effect = higher value
Procedure, shortened: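 Genetically defined yeast strains from a DNA-repair/cell-cycle panel were used. Compound-exposed yeast growth was measured, and the inhibition was calculated relative to vehicle treatment.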

[11] = NCI Yeast Anticancer Drug Screen. Data for the mlh1 strain (AID 171);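 note: 0% = growth of vehicle-treated control cultures of the same strain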; details: S. cerevisiae mlh1 strain growth inhibition, stronger effect = higher value
Procedure, shortened: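 Here the genetically defined yeast mutant is grown with each compound, and the extent to which its growth falls below that of vehicle-exposed cells is reported.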

[12] = NCI Yeast Anticancer Drug Screen. Data for the sgs1 strain (AID 173);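 note: 0% = growth of vehicle-only control cultures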; details: S. cerevisiae sgs1 mutant, stronger effect = higher value
Procedure, shortened: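 Relative growth inhibition, referenced to vehicle, was determined in a yeast strain with a defined alteration affecting DNA damage repair or cell cycle control after compound exposure.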

[13] = NCI Yeast Anticancer Drug Screen. Data for the mlh1 rad18 strain (AID 175); details: S. cerevisiae mlh1 rad18 strain growth inhibition, stronger effect = higher value
Procedure, shortened: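 In this whole-cell yeast screen, a strain with altered DNA damage repair is challenged with compound, and its growth is measured against matched vehicle-treated controls.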

[14] = NCI Yeast Anticancer Drug Screen. Data for the rad18 strain (AID 177); details: S. cerevisiae rad18 mutant growth inhibition, stronger effect = higher value
Procedure, shortened: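 Screen uses a yeast strain with a defined lesion in DNA damage repair; compound effect is read as loss of growth compared to untreated vehicle cultures.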

[15] = at 5.0 µM (retest, dose inferred, filed as 0.5)
[16] = at 50.0 µM (retest, dose inferred, filed as 5.0)

Q: With Nc1nc(N)c2c(Cl)c(CNc3ccc(C(=O)NC(CC(=O)O)C(=O)O)cc3)ccc2n1 (stereo not drawn) as the compound, how does the growth inhibition ([1]; at 1.2 µM) read?
A: The growth inhibition was 40%.

Q: And the growth inhibition ([1]; at 3.7 µM)?
A: The growth inhibition was 35%.

Q: What about the growth inhibition ([1]; at 11.0 µM) of the same compound?
A: The growth inhibition was 52%.

Q: And the growth inhibition ([1]; at 33.0 µM)?
A: Its growth inhibition is 80% (active).

Q: And the growth inhibition ([1]; at 100.0 µM)?
A: Its growth inhibition is 91% (active).

Q: And the growth inhibition ([2]; at 1.2 µM)?
A: Its growth inhibition is 19%.

Q: And the growth inhibition ([2]; at 3.7 µM)?
A: Its growth inhibition is 15%.

Q: And the growth inhibition ([2]; at 11.0 µM)?
A: The growth inhibition was 17%.

Q: And the growth inhibition ([2]; at 33.0 µM)?
A: Its growth inhibition is 42%.

Q: And the growth inhibition ([2]; at 100.0 µM)?
A: The growth inhibition was 74% (active).

Q: What about the growth inhibition ([3]; at 1.2 µM) of the same compound?
A: The growth inhibition was 12%.

Q: What about the growth inhibition ([3]; at 3.7 µM) of the same compound?
A: The growth inhibition was 18%.

Q: What about the growth inhibition [3, 15] of the same compound?
A: The growth inhibition was 8%.

Q: And the growth inhibition ([3]; at 11.0 µM)?
A: The growth inhibition was 14%.

Q: What about the growth inhibition ([3]; at 33.0 µM) of the same compound?
A: Its growth inhibition is 65%.

Q: What about the growth inhibition [3, 16] of the same compound?
A: Its growth inhibition is 47%.

Q: And the growth inhibition ([3]; at 50.0 µM)?
A: The growth inhibition was 77.5% (active).

Q: What about the growth inhibition ([3]; at 100.0 µM) of the same compound?
A: Its growth inhibition is 80% (active).

Q: What about the growth inhibition ([4]; at 1.2 µM) of the same compound?
A: Its growth inhibition is 14%.

Q: What about the growth inhibition ([4]; at 3.7 µM) of the same compound?
A: Its growth inhibition is 28%.

Q: What about the growth inhibition [4, 15] of the same compound?
A: The growth inhibition was 0%.

Q: And the growth inhibition ([4]; at 11.0 µM)?
A: The growth inhibition was 75% (active).

Q: And the growth inhibition ([4]; at 33.0 µM)?
A: Its growth inhibition is 93% (active).

Q: And the growth inhibition [4, 16]?
A: Its growth inhibition is 90% (active).

Q: And the growth inhibition ([4]; at 50.0 µM)?
A: The growth inhibition was 87.8% (active).

Q: What about the growth inhibition ([4]; at 100.0 µM) of the same compound?
A: The growth inhibition was 95% (active).

Q: And the growth inhibition ([5]; at 1.2 µM)?
A: The growth inhibition was -8%.

Q: What about the growth inhibition ([5]; at 3.7 µM) of the same compound?
A: The growth inhibition was -11%.

Q: And the growth inhibition ([5]; at 11.0 µM)?
A: Its growth inhibition is -18%.

Q: What about the growth inhibition ([5]; at 33.0 µM) of the same compound?
A: The growth inhibition was 44%.

Q: What about the growth inhibition ([5]; at 100.0 µM) of the same compound?
A: Its growth inhibition is 78% (active).

Q: What about the growth inhibition [6, 15] of the same compound?
A: Its growth inhibition is 20%.

Q: What about the growth inhibition [6, 16] of the same compound?
A: The growth inhibition was 50%.

Q: What about the growth inhibition ([6]; at 50.0 µM) of the same compound?
A: The growth inhibition was 55.5%.

Q: What about the growth inhibition ([7]; at 1.2 µM) of the same compound?
A: Its growth inhibition is -5%.

Q: What about the growth inhibition ([7]; at 3.7 µM) of the same compound?
A: The growth inhibition was 15%.

Q: And the growth inhibition ([7]; at 11.0 µM)?
A: Its growth inhibition is 12%.

Q: And the growth inhibition ([7]; at 33.0 µM)?
A: Its growth inhibition is 22%.

Q: And the growth inhibition ([7]; at 100.0 µM)?
A: The growth inhibition was 34%.

Q: And the growth inhibition [8, 15]?
A: The growth inhibition was 20%.

Q: What about the growth inhibition [8, 16] of the same compound?
A: The growth inhibition was 16%.

Q: And the growth inhibition ([8]; at 50.0 µM)?
A: The growth inhibition was 19.4%.

Q: What about the growth inhibition ([9]; at 1.2 µM) of the same compound?
A: The growth inhibition was 3%.

Q: And the growth inhibition ([9]; at 3.7 µM)?
A: The growth inhibition was -10%.

Q: What about the growth inhibition [9, 15] of the same compound?
A: The growth inhibition was -9%.

Q: And the growth inhibition ([9]; at 11.0 µM)?
A: The growth inhibition was 14%.

Q: And the growth inhibition ([9]; at 33.0 µM)?
A: Its growth inhibition is 7%.

Q: And the growth inhibition [9, 16]?
A: Its growth inhibition is 26%.

Q: What about the growth inhibition ([9]; at 50.0 µM) of the same compound?
A: Its growth inhibition is 43.5%.

Q: And the growth inhibition ([9]; at 100.0 µM)?
A: The growth inhibition was 72% (active).

Q: And the growth inhibition ([10]; at 1.2 µM)?
A: Its growth inhibition is -42%.

Q: And the growth inhibition ([10]; at 3.7 µM)?
A: Its growth inhibition is -44%.

Q: What about the growth inhibition ([10]; at 11.0 µM) of the same compound?
A: The growth inhibition was -42%.

Q: What about the growth inhibition ([10]; at 33.0 µM) of the same compound?
A: The growth inhibition was -1%.

Q: What about the growth inhibition ([10]; at 100.0 µM) of the same compound?
A: The growth inhibition was 28%.

Q: What about the growth inhibition ([11]; at 1.2 µM) of the same compound?
A: Its growth inhibition is 16%.

Q: What about the growth inhibition ([11]; at 3.7 µM) of the same compound?
A: Its growth inhibition is 12%.

Q: What about the growth inhibition ([11]; at 11.0 µM) of the same compound?
A: Its growth inhibition is 1%.

Q: And the growth inhibition ([11]; at 33.0 µM)?
A: The growth inhibition was 25%.

Q: What about the growth inhibition ([11]; at 100.0 µM) of the same compound?
A: Its growth inhibition is 44%.

Q: What about the growth inhibition ([12]; at 1.2 µM) of the same compound?
A: Its growth inhibition is 30%.

Q: What about the growth inhibition ([12]; at 3.7 µM) of the same compound?
A: Its growth inhibition is 22%.

Q: What about the growth inhibition ([12]; at 11.0 µM) of the same compound?
A: The growth inhibition was 31%.

Q: What about the growth inhibition ([12]; at 33.0 µM) of the same compound?
A: Its growth inhibition is 45%.

Q: What about the growth inhibition ([12]; at 100.0 µM) of the same compound?
A: The growth inhibition was 66%.

Q: What about the growth inhibition [13, 15] of the same compound?
A: The growth inhibition was 12%.

Q: And the growth inhibition [13, 16]?
A: The growth inhibition was 46%.

Q: And the growth inhibition ([13]; at 50.0 µM)?
A: The growth inhibition was 52.1%.

Q: What about the growth inhibition ([14]; at 1.2 µM) of the same compound?
A: The growth inhibition was 48%.

Q: What about the growth inhibition ([14]; at 3.7 µM) of the same compound?
A: The growth inhibition was 54%.

Q: And the growth inhibition ([14]; at 11.0 µM)?
A: Its growth inhibition is 57%.

Q: What about the growth inhibition ([14]; at 33.0 µM) of the same compound?
A: The growth inhibition was 78% (active).

Q: What about the growth inhibition ([14]; at 100.0 µM) of the same compound?
A: The growth inhibition was 84% (active).
